According to ChEMBL document CHEMBL3988442, “University of Dundee, Small-Polar-MMV Screening Library” (2021):
Values joined by “and” are separate entries in the source; they are usually repeats but may differ in a detail not shown here. Equal values may be shown once. The campaign covered roughly 34,000 compounds. About 290 (0.85%) showed an effect of 50% or more. For the sample, strong results were picked, then their nearest neighbours and some compounds at random.

Tested on: Plasmodium falciparum
Assay: Plasmodium falciparum sporozoite viability assay
Format: functional, organism-based
Set-up: scale not given: in the data most compounds retested in dose-response had high values

c1ccc2oc(CN3CCCC3Cn3cncn3)nc2c1 (configuration not stated)
Percent Effect: 3.888%

O=C(CCc1ccccc1)N1CC(n2cncn2)C1
Percent Effect: 7.531%

CC(=O)N1CCN(c2ccc3ccc(C(=O)NC4CCCC4)cn23)CC1
Percent Effect: -4.944%

CC(C)c1cc(C(=O)NCCn2nc3ccccn3c2=O)n[nH]1
Percent Effect: -7.561%

NC(=O)c1cc(C2CCCN(CCOCC3CC3)C2)n[nH]1 (configuration not stated)
Percent Effect: -0.5536%

Cc1c(-c2cc(C(=O)N3CCc4ncc(Cl)cc4C3)on2)cnn1C
Percent Effect: 3.017%

CCNC(=O)c1cc(OC)c2cc(F)cc(C)c2n1
Percent Effect: 1.557%

CCn1c(C)nc2cc(NC(=O)CC3CCCCO3)ccc21 (configuration not stated)
Percent Effect (10 mM as filed; unlikely as a test dose): 43.93% and 40.46% and 65.03%

CCN1CC[C@@H]2OC[C@H](C(=O)NCc3cccs3)C[C@@H]2C1
Percent Effect: 18.4%

Cc1cn2c(n1)C(CNCC1=Cc3cc(Cl)ccc3OC1)CCC2 (configuration not stated)
Percent Effect (10 mM as filed; unlikely as a test dose): 86.97% and 100% and 87.02%

O=C(NCc1ccc2c(c1)OCO2)[C@H]1C=CCN1c1ncccn1
Percent Effect: -8.12%

Cc1nn(C)cc1CN(C)Cc1cc2c(cc1OC(F)F)OCO2
Percent Effect: 5.075%

CC(CNC(=O)c1cc(N2CCNC2=O)ccc1F)c1ccccc1 (configuration not stated)
Percent Effect (10 mM as filed; unlikely as a test dose): 35.08% and 63.14%

O=C1CN(c2ccc(CNC(=O)NCc3ccoc3)cc2)CCN1
Percent Effect: 13.47%

Cc1cc(C)n(CC2CN(Cc3nc4ccccc4s3)CCO2)n1 (configuration not stated)
Percent Effect (10 mM as filed; unlikely as a test dose): 66.96% and 52.93% and 45.91%

Cl.c1cnc(N2CCCC(NCc3cccc4c3OCCO4)C2)nc1 (configuration not stated)
Percent Effect: -3.04%

Cn1ccc(C(=O)N2CCCC2c2[nH]ncc2C(N)=O)n1 (configuration not stated)
Percent Effect: 3.652%

COCCOc1ncccc1NCc1nc2ccccc2n1C
Percent Effect (10 mM as filed; unlikely as a test dose): 12.39% and -0.3581% and 11.74%

Cc1cnn(C2CCCN(C(=O)Cc3ccc(C)s3)C2)c1 (configuration not stated)
Percent Effect: 7.18%

O=C(N[C@@H]1CC[C@@H](N2CCCC2)[C@@H]1O)c1cc2ccccc2[nH]1
Percent Effect: 4.476%

Cc1ccc(Nc2nccc(C3CCN(CC(N)=O)C3)n2)nc1 (configuration not stated)
Percent Effect (10 mM as filed; unlikely as a test dose): 101.9% and 103.5% and 87.92%

O=C(CCn1ccnc1)N1CCC(c2nnc(-c3ccccn3)o2)CC1
Percent Effect: 18.74%

Cc1nnc(CN(C)Cc2nc3c(s2)CCCC3)o1
Percent Effect (10 mM as filed; unlikely as a test dose): 69.64% and 55.12% and 51.62%

Cc1nccn1C1CCCN(C(=O)c2ccc(-n3cccn3)nc2)C1 (configuration not stated)
Percent Effect: -4.8%

CC1=Nc2c(c(=O)[nH]n2C2CCCC2)C(c2ccc(C(=O)O)cc2)S1 (configuration not stated)
Percent Effect: -7.784%

O=C(c1[nH]nc(C2CC2)c1Cl)N1CCN(C2CC2)CC1
Percent Effect (10 mM as filed; unlikely as a test dose): -13.62% and -21.71%

CSc1ccc(-c2nc(CN3CCC(NC(C)=O)C3)c(C)o2)cc1 (configuration not stated)
Percent Effect (10 mM as filed; unlikely as a test dose): 76.12% and 85.32% and 90.74%

CCn1cc(NC(=O)NCC(c2ccc(OC)cc2)N(C)C)cn1 (configuration not stated)
Percent Effect (10 mM as filed; unlikely as a test dose): 43.93% and 35.12% and 56.29%

Cc1cnn(CC2CCCN2C(=O)c2ccccc2-n2cccn2)c1 (configuration not stated)
Percent Effect: 9.109%

Cc1occc1C(=O)N1CCCN(Cc2nccn2C(C)C)CC1
Percent Effect: 16.64%

CC(C)c1n[nH]c(C(=O)NC(C)c2ccncc2)c1Br (configuration not stated)
Percent Effect (10 mM as filed; unlikely as a test dose): 40.84% and 49.25% and 43.96%

CN(Cc1cccs1)C(=O)Cn1cc(NC(=O)C(C)(C)C)cn1
Percent Effect: -1.695%

Cn1c(C2CC2)nc2c1CCN(Cc1nc(-c3ccsc3)no1)C2
Percent Effect (10 mM as filed; unlikely as a test dose): 19.95% and 27.05% and 21.39%

CCCn1cc(C(=O)N2CCOC(c3nc(-c4cccs4)no3)C2)cn1 (configuration not stated)
Percent Effect (10 mM as filed; unlikely as a test dose): 42.39% and 34.52% and 29.79%

Cc1cnn(CC2CCCCN2Cc2nc(N)c3ccccc3n2)c1 (configuration not stated)
Percent Effect (10 mM as filed; unlikely as a test dose): 41.2% and 50.14% and 52.23%

CN1CC(=O)N(c2cccc(F)c2)CC12CCN(CC1CC1)C2.O=C(O)C(F)(F)F.O=C(O)C(F)(F)F (configuration not stated)
Percent Effect: -25.37%

CNC(=O)N1CC[C@H]2N(C)CC[C@@]2(C(=O)N2CCOCC2)CC1.O=C(O)C(F)(F)F
Percent Effect: 9.37%

O=C(CCCc1nnc(-c2ccccc2)o1)N1CCN(C2CC2)CC1
Percent Effect: 16.07%

O=C(Cc1cn2ccsc2n1)N1CCCC(n2ccnc2)C1 (configuration not stated)
Percent Effect: 9.411%

Cc1noc(C2CCN(C(=O)c3ccc(N(C)C)nc3)CC2)n1
Percent Effect: 4.187%

Cc1cc(-c2cc(F)ccc2C(=O)O)nc(C2CCCCN2C(C)C)n1 (configuration not stated)
Percent Effect: 4.863%

CCN(CC)CCCNc1nc(C)nc2c1CCN(C)C2.O=C(O)CC(O)(CC(=O)O)C(=O)O
Percent Effect: 7.039%

O=c1cc(N2CCOCC2)cnn1CCc1ccc(F)cc1
Percent Effect (10 mM as filed; unlikely as a test dose): -2.466% and -5.477%

OC(COCc1ccc2c(c1)OCO2)CN1CC(n2cccn2)C1 (configuration not stated)
Percent Effect: 13.47%

O=S1(=O)CCC(N(Cc2nc(-c3ccccn3)no2)Cc2cccs2)C1 (configuration not stated)
Percent Effect: 22.13%

CCCC(C)C(=O)NCc1cn2cc(Br)ccc2n1 (configuration not stated)
Percent Effect: -3.946%

c1ccc2sc(CN3CCCC3c3noc(C4CC4)n3)nc2c1 (configuration not stated)
Percent Effect (10 mM as filed; unlikely as a test dose): 57.55% and 55.22% and 51.03%

Cc1nc(C)n(CC2CCCN2Cc2nc(-c3ccco3)no2)n1 (configuration not stated)
Percent Effect (10 mM as filed; unlikely as a test dose): -0.3641% and 0.04429% and -1.23%

O=C(c1[nH]nc(C2CC2)c1Cl)N1CCN(C2CC2)C(=O)C1
Percent Effect (10 mM as filed; unlikely as a test dose): 67.53% and 69.62%

CCC(=O)N1CCCC(c2nc(N(C)C)ncc2-c2ccc(F)cc2)C1 (configuration not stated)
Percent Effect: 2.091%

Cc1ccccc1-c1noc(CN2CC(n3cccn3)C2)n1
Percent Effect: -26.31%

Cc1cnn(CC2CN(Cc3ccccn3)CCO2)c1 (configuration not stated)
Percent Effect: -1.077%

Cc1ccc(S(=O)(=O)N2CCN(Cc3ccncc3)CC2)c(Cl)c1
Percent Effect: -1.432%

CCc1nn(C)c(Cl)c1CN(CCOC)Cc1cnn(C)c1
Percent Effect: -2.336%

c1cc(CN2CCCC(c3nnc(-c4cnccn4)o3)C2)ccn1 (configuration not stated)
Percent Effect: 8.33%

CC(C)(C)c1cn2nc(N3CCCC3Cn3cncn3)sc2n1 (configuration not stated)
Percent Effect (10 mM as filed; unlikely as a test dose): -5.183% and 4.187% and 0.2303%

c1ccc(-c2nc(CNC3CCc4ncnn4C3)cs2)cc1 (configuration not stated)
Percent Effect: 1.596%

O=C(O)C(F)(F)F.O=C(c1ccccc1)N1CCCC2(CCN2Cc2cccc(F)c2)C1 (configuration not stated)
Percent Effect: 4.203%

CSCc1cc(F)ccc1CNC(=O)N1CCOCC1
Percent Effect: 1.579%

COc1cc(CNCc2ccnc(N3CCCCC3)c2)cc(OC)c1
Percent Effect: 3.028%

CN1CCCC1c1ccnc(C(=O)N(C)C2CCCCC2)c1 (configuration not stated)
Percent Effect: 7.615%

Cc1nc(N2CCN(C(=O)c3ccccc3)CC2)c2cnn(C)c2n1
Percent Effect: -8.371%
